Data taken from PubChem BioAssay (NCATS).
Inconclusive results are not listed. The source made the active and inactive calls. Calls follow the shape of the dose curve; as a rule, active = well fitted curve in the direction sought with a large enough effect; inconclusive = small, poorly fitted or top-dose-only effect, or another doubt; inactive = no such curve, though single readings can be large; an effect the other way counts as inactive or inconclusive.

Assay: Counterscreen qHTS for small molecule stabilizers of the endoplasmic reticulum resident proteome: GLuc-NoTag assay (AID 1508627);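 as to activity change, negative = inhibition: 0% = thapsigargin alone and -100% = DMSO vehicle control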
Details: Gaussia luciferase NoTag secretion counterscreen, luminescence, thapsigargin 100 nM for final 4 h; series mostly up to 76.4 µM; activity change, negative = inhibition: at the top concentration
Method in brief: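 Secreted GLuc lacking the SERCaMP modification is measured in SH-SY5Y cells exposed to compound for 19 h and then to thapsigargin (100 nM, 4 h) to deplete ER calcium; hits retested at 11 concentrations, up to 76.6 uM.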
Potency is read from the fitted curve at half-maximal effect.

SMILES	activity change, negative = inhibition	Potency
C=C1C(=O)OC2C=C(C)CCC=C(C)CCC12 (configuration not stated)	-8.09% (inactive)	–
O=C1c2ccccc2-[n+]2ccc3c([nH]c4ccccc43)c21	–	2 µM (active)
CC[C@H]1OC(=O)[C@H](C)[C@@H](O[C@H]2C[C@@](C)(OC)[C@@H](O)[C@H](C)O2)[C@H](C)[C@@H](O[C@@H]2O[C@H](C)C[C@H](N(C)C)[C@@H]2O)[C@](C)(O)C[C@@H](C)CN(C)[C@H](C)[C@@H](O)[C@]1(C)O	27.5% (inactive)	–

Assay: Cell Viability qHTS for small molecule stabilizers of the endoplasmic reticulum resident proteome (AID 1508629);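 also: compound exposure about 46 h in total before the viability read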;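 as to max response: human SH-SY5Y neuroblastoma cells carrying the GLuc-SERCaMP reporter; % is scaled to controls: 0 for no effect and ±100 for the full control effect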
Details: cell viability counter-screen, 100 nM thapsigargin for final 4 h

SMILES	Potency	max response
O=C1c2ccccc2-[n+]2ccc3c([nH]c4ccccc43)c21	1 µM (active)	–
Cn1cc(C=C2C(=O)Nc3cccnc32)c2ccccc21	–	16.6% (inactive)
Nc1ncnc2c1ncn2[C@@H]1O[C@H](CO)C[C@@H]1O	–	15.2% (inactive)

Assay: Primary qHTS for small molecule stabilizers of the endoplasmic reticulum resident proteome: Secreted ER Calcium Modulated Protein (SERCaMP) assay (AID 1508630); as to activity change, negative = inhibition: % is scaled to controls: 0 for no effect and ±100 for the full control effect
Details: SH-SY5Y GLuc-SERCaMP (Gaussia luciferase released on ER calcium loss) secretion, thapsigargin, luminescence; series mostly up to 38.4 µM; activity change, negative = inhibition: at the top concentration
Method in brief: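 The SH-SY5Y reporter protocol was run at 3 concentrations up to 38.3 uM (primary) or 11 concentrations (follow-up): 16 h compound, 100 nM thapsigargin for 4 h, then extracellular luciferase luminescence.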

SMILES	activity change, negative = inhibition	Potency
CC(C(=O)O)c1ccc(-c2ccccc2)c(F)c1 (configuration not stated)	71.8% (inactive)	–
CC(C)C[C@H](CC(=O)O)C(=O)N[C@@H](Cc1c[nH]c2ccccc12)C(=O)N[C@@H](C)c1ccccc1	208% (inactive)	–
O=C1c2ccccc2-[n+]2ccc3c([nH]c4ccccc43)c21	–	10.6 µM (active)
CCC(=O)NC[C@H](Cc1ccc(OCCc2nc(-c3ccccc3)oc2C)cc1)NC(C)=CC(=O)c1ccc(C(F)(F)F)cc1	0% (inactive)	–
CC[C@H]1OC(=O)[C@H](C)[C@@H](O[C@H]2C[C@@](C)(OC)[C@@H](O)[C@H](C)O2)[C@H](C)[C@@H](O[C@@H]2O[C@H](C)C[C@H](N(C)C)[C@@H]2O)[C@](C)(O)C[C@@H](C)CN(C)[C@H](C)[C@@H](O)[C@]1(C)O	-33.5% (inactive)	–
Nc1ncnc2c1ncn2[C@@H]1O[C@H](CO)C[C@@H]1O	-37.3% (inactive)	–
